Holding throughout (test): DAPPL (digital affinity profiling via proximity ligation, sequencing); 10 mM Tris-HCl pH 7.5, 50 mM NaCl, 1 mM DTT, 4% glycerol, room temperature, 30 min; GST-TFs on glutathione beads, 16-mer random dsDNA library, 0.1% formaldehyde crosslink after washing; high values mean tight binding
The target of one experiment is T1, FLI1 (Homo sapiens, UniProt Q01543 1-452).
T1 sequence: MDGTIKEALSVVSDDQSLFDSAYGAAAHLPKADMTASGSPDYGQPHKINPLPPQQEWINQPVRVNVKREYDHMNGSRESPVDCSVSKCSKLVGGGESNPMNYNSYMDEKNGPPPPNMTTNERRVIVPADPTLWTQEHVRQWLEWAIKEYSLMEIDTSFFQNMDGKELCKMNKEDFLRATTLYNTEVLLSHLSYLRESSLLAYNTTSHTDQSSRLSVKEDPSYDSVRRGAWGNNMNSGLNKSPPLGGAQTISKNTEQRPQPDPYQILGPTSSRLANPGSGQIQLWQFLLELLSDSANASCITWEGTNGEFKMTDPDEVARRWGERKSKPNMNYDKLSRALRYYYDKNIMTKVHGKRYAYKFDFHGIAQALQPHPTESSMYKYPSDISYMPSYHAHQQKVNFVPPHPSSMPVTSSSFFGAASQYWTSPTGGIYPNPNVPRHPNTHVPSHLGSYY
Conditions: protein: recombinant; tags: N-terminal GST; dsDNA, one strand shown. The method, boiled down:
(§1)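 Binding signal is given per hexamer as its read frequency for a factor divided by its frequency in the tag-only sample. GST-fused human transcription factors were expressed in yeast, captured on glutathione beads, barcoded with DNA and pooled with that sample, then incubated with 200 nmole of a 16-mer random double-stranded DNA library in Tris/NaCl/DTT/glycerol buffer for 30 min at room temperature. The pools were then washed, crosslinked, proximity-ligated, amplified by PCR and sequenced on an Illumina NextSeq500.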

Another experiment deals with T2, ELK1 (Homo sapiens, UniProt P19419 1-428).
T2 sequence: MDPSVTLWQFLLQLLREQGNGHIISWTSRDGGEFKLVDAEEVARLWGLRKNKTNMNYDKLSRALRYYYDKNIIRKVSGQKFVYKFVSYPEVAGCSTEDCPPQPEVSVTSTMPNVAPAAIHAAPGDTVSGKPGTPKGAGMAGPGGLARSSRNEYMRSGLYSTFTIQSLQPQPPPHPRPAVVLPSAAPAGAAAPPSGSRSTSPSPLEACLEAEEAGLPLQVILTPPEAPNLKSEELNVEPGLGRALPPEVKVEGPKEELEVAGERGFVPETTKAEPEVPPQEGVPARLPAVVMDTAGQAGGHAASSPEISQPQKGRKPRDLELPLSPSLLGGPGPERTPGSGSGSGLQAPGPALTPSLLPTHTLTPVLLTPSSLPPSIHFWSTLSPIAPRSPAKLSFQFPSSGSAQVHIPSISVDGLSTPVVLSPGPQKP
Conditions: protein: recombinant; tags: N-terminal GST; dsDNA, one strand shown. The method in brief:
as §1

The target in another experiment is T3, GABPA (Homo sapiens, UniProt Q06546 1-454).
T3 sequence: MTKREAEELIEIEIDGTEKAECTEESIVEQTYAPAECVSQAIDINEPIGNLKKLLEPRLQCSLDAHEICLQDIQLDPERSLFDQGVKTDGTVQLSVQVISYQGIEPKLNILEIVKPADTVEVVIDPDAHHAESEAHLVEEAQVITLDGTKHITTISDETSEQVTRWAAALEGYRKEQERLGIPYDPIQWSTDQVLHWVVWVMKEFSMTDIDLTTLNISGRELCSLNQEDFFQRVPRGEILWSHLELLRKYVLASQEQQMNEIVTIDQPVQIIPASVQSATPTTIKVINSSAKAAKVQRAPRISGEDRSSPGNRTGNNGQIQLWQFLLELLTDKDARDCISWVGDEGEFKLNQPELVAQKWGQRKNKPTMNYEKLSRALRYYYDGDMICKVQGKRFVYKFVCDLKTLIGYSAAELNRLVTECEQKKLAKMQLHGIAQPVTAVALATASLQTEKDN
Conditions: protein: recombinant; tags: N-terminal GST; dsDNA, one strand shown. The method, boiled down: as §1

The next experiment deals with T4, ERG (Homo sapiens, UniProt P11308 1-479).
T4 sequence: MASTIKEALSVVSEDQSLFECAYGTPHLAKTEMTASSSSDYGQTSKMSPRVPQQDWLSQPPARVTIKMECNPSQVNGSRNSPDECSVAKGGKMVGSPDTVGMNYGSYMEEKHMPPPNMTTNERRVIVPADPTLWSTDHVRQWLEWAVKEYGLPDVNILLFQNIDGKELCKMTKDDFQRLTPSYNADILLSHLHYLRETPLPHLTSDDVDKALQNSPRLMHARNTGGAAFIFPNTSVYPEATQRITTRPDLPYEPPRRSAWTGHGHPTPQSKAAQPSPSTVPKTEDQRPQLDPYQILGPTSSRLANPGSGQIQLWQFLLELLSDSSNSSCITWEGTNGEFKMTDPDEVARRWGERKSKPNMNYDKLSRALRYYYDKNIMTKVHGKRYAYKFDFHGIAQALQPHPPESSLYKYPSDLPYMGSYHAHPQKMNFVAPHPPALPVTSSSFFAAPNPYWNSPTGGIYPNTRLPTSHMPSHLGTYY
Conditions: protein: recombinant; tags: N-terminal GST; dsDNA, one strand shown. The method, boiled down: as §1

The target of the next experiment is ELF1 (Homo sapiens, UniProt P32519 1-619). Conditions: protein: recombinant; tags: N-terminal GST; dsDNA, one strand shown. The method, boiled down: as §1
Chain of ELF1 (P32519 whole entry): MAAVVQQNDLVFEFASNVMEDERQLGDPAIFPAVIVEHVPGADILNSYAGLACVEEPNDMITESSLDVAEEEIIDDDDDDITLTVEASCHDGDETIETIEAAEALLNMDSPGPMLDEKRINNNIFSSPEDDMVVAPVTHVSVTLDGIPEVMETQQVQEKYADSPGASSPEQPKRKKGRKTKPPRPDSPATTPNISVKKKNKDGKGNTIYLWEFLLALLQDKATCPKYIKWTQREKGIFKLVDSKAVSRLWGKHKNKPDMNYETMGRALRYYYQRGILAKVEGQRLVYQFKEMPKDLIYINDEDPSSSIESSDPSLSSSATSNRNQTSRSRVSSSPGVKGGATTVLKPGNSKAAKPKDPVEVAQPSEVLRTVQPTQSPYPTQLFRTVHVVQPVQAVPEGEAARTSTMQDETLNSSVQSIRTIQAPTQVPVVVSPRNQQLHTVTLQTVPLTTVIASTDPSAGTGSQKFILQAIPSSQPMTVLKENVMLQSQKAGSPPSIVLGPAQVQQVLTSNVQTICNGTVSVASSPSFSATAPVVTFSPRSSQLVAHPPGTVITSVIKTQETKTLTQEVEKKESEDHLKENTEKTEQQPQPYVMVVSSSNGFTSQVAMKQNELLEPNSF
The target of the next experiment is T5, EHF (Homo sapiens, UniProt Q9NZC4 1-300).
T5 sequence: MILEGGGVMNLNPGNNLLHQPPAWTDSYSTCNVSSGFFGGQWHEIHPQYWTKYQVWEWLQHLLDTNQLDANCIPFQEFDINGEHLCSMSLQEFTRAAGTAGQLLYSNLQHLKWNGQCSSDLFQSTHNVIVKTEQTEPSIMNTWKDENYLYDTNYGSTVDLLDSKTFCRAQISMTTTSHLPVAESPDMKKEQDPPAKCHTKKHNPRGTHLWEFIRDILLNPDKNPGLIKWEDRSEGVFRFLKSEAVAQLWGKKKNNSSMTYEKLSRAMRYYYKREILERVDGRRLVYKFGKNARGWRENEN
Conditions: protein: recombinant; tags: N-terminal GST; dsDNA, one strand shown. The method, boiled down:
as §1

For the next experiment, the target named is SPI1 (Homo sapiens, UniProt P17947 1-270). Conditions: protein: recombinant; tags: N-terminal GST; dsDNA, one strand shown. The method in brief: as §1
For another experiment, the target named is SPIB (Homo sapiens, UniProt Q01892 1-262). Conditions: protein: recombinant; tags: N-terminal GST; dsDNA, one strand shown. The method, boiled down:
as §1

The next experiment addresses T6, ELK3 (Homo sapiens, UniProt P41970 1-407).
T6 sequence: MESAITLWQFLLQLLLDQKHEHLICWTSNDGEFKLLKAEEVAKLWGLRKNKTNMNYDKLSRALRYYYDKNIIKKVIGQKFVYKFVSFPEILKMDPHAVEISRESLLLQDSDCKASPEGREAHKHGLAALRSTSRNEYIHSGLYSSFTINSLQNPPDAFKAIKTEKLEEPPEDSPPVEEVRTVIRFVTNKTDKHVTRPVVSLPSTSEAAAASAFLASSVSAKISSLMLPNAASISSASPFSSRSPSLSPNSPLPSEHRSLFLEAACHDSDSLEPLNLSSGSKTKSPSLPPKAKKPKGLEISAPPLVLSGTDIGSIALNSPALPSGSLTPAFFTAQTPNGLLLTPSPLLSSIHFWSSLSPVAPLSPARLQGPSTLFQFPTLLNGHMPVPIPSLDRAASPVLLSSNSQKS
Conditions: protein: recombinant; tags: N-terminal GST; dsDNA, one strand shown. The method, boiled down:
as §1

The next experiment concerns the target T7, FEV (Homo sapiens, UniProt Q99581 1-238).
T7 sequence: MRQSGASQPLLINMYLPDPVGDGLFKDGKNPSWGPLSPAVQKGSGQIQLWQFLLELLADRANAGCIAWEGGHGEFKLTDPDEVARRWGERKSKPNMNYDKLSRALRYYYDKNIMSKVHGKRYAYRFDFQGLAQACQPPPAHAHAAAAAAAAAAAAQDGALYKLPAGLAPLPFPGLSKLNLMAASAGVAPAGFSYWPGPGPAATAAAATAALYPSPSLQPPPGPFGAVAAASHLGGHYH
Conditions: protein: recombinant; tags: N-terminal GST; dsDNA, one strand shown. The method in brief:
as §1

For another experiment, the target named is ETV5 (Homo sapiens, UniProt P41161 1-510). Conditions: protein: recombinant; tags: N-terminal GST; dsDNA, one strand shown. The method, boiled down:
as §1

For another experiment, the target named is HSF1 (Homo sapiens, UniProt Q00613 1-529). Conditions: protein: recombinant; tags: N-terminal GST; chain copies: 3; dsDNA, one strand shown. The method, boiled down:
as §1

A further experiment has as its target T8, SPIC (Homo sapiens, UniProt Q8N5J4 1-248).
T8 sequence: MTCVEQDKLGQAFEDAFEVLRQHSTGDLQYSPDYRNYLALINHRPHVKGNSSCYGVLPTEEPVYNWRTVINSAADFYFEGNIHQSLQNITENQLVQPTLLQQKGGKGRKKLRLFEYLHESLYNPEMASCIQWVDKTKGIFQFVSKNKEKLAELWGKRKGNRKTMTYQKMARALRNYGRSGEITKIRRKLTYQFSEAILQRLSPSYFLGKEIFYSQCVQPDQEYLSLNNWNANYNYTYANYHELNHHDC
Conditions: protein: recombinant; tags: N-terminal GST; dsDNA, one strand shown. The method in brief: as §1

Another experiment addresses ELF4 (Homo sapiens, UniProt Q99607 1-663). Conditions: protein: recombinant; tags: N-terminal GST; dsDNA, one strand shown. The method, boiled down:
as §1

In a further experiment the target is T9, ELK4 (Homo sapiens, UniProt P28324-2 1-405).
T9 sequence: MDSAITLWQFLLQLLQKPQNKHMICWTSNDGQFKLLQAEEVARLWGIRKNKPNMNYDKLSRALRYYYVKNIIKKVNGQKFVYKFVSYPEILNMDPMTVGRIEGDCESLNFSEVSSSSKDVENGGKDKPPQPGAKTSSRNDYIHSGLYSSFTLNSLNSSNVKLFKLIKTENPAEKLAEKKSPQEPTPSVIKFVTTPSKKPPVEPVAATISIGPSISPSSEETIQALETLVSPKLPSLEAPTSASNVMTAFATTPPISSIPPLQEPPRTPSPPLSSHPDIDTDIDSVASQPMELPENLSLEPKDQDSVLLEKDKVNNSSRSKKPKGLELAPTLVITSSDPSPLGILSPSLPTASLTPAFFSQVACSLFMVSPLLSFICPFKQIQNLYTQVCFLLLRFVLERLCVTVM
Conditions: protein: recombinant; tags: N-terminal GST; dsDNA, one strand shown. The method, boiled down:
as §1

A further experiment has as its target T10, ETV2 (Homo sapiens, UniProt O00321 1-342).
T10 sequence: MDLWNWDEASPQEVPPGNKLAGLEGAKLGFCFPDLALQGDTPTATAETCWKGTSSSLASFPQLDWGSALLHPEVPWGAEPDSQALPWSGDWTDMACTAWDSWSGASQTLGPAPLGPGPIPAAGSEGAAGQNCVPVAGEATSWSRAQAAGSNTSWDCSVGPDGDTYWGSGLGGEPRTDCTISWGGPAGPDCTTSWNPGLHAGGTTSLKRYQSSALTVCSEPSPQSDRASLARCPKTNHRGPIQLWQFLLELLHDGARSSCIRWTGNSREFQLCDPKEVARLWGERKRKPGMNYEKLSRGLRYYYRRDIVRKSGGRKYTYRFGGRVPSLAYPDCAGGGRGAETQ
Conditions: protein: recombinant; tags: N-terminal GST; dsDNA, one strand shown. The method, boiled down:
as §1

A further experiment concerns the target T11, ELF3 (Homo sapiens, UniProt P78545 1-371).
T11 sequence: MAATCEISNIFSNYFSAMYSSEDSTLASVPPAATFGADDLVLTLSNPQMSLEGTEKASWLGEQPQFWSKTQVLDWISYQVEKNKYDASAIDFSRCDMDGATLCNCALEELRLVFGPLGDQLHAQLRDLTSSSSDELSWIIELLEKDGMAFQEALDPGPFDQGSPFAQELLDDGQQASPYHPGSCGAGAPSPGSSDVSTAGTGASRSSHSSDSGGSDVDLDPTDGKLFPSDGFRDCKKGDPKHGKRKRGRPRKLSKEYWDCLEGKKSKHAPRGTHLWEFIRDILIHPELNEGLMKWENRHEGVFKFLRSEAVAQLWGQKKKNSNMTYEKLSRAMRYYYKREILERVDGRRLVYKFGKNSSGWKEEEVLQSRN
Conditions: protein: recombinant; tags: N-terminal GST; dsDNA, one strand shown. The method in brief:
as §1

Another experiment concerns the target CRX (Homo sapiens, UniProt O43186 1-299). Conditions: protein: recombinant; tags: N-terminal GST; dsDNA, one strand shown. The method, boiled down:
as §1

The target of a further experiment is ETV1 (Homo sapiens, UniProt P50549 1-477). Conditions: protein: recombinant; tags: N-terminal GST; dsDNA, one strand shown. The method in brief:
as §1

Chain of CRX (O43186 whole entry): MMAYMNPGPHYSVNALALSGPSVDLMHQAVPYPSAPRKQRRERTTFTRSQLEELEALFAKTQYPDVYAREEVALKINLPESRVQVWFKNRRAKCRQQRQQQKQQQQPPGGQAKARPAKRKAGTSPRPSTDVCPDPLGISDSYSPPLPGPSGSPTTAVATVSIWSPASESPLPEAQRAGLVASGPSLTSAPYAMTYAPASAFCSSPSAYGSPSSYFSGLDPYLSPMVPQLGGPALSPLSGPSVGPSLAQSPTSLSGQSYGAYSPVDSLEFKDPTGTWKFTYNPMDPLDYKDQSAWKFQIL
Chain of ELF4 (Q99607 whole entry): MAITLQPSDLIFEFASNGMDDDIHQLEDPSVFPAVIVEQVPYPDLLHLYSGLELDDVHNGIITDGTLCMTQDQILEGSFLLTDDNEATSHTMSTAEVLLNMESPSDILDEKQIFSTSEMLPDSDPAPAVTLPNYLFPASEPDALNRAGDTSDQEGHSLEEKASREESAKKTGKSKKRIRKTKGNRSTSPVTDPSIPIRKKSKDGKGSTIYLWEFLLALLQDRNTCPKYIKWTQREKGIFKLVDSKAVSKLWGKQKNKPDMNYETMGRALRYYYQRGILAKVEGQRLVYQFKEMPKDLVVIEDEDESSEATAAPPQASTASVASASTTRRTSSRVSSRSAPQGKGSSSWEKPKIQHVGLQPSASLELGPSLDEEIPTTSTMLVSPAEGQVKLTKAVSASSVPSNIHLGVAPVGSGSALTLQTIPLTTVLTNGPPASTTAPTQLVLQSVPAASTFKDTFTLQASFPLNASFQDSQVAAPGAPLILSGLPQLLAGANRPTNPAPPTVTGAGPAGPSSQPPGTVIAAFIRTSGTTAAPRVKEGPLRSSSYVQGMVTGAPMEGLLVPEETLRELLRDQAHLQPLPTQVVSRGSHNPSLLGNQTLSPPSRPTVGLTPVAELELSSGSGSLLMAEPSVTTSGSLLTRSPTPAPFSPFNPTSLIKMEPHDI
Chain of ETV1 (P50549 whole entry): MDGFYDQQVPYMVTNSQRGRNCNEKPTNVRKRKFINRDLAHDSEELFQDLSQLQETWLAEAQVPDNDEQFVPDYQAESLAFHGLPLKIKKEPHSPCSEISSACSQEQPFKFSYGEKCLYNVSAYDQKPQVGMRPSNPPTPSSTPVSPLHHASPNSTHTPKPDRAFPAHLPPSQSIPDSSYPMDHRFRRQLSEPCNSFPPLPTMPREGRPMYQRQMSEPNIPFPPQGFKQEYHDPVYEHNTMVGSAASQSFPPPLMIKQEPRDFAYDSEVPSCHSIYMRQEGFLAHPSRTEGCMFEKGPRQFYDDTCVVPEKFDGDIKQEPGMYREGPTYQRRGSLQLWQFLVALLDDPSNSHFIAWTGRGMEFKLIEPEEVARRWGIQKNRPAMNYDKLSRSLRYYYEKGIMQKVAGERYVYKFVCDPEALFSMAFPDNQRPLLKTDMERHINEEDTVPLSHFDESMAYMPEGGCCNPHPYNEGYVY
Chain of HSF1 (Q00613 whole entry): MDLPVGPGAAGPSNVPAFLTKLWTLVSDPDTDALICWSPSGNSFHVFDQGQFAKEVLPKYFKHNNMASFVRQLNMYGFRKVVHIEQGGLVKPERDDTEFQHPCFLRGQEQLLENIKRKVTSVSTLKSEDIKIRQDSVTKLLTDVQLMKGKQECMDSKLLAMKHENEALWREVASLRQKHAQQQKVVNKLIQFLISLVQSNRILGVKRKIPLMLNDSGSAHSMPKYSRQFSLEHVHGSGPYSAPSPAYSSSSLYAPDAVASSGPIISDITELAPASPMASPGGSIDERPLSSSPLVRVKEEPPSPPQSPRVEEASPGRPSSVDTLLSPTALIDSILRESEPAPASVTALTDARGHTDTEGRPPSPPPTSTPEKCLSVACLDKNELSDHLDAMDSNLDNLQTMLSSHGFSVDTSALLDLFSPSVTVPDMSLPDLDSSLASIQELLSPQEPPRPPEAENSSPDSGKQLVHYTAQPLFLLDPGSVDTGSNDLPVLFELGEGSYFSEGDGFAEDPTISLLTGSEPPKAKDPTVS
Chain of SPIB (Q01892 whole entry): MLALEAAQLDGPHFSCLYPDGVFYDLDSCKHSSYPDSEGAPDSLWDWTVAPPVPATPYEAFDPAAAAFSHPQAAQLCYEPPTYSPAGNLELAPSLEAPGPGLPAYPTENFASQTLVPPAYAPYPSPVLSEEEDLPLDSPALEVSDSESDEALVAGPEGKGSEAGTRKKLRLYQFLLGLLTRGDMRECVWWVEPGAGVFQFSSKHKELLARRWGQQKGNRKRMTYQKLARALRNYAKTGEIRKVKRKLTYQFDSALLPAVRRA
Chain of ETV5 (P41161 whole entry): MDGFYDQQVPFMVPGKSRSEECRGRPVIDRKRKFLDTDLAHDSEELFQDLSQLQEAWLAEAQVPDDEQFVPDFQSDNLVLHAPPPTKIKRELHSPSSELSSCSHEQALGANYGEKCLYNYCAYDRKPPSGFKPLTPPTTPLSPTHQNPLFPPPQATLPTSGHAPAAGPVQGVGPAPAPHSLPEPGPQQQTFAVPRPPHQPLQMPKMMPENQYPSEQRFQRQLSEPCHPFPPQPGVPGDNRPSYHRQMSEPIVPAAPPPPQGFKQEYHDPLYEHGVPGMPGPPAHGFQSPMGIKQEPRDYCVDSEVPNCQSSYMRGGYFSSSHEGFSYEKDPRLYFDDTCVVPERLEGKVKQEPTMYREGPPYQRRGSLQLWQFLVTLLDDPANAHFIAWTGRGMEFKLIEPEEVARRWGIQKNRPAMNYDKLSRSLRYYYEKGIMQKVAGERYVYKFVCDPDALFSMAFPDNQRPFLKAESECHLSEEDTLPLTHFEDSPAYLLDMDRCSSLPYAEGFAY

Consider TAACTT, for which the binding signal with FLI1 is 1.41 fold enrichment (6-mer frequency, TF over GST control); in the experiment with ELK1, 1.39 fold enrichment (6-mer frequency, TF over GST control); with GABPA, 1.34 fold enrichment (6-mer frequency, TF over GST control); with ERG it was 1.34 fold enrichment (6-mer frequency, TF over GST control); with ELF1, 1.46 fold enrichment (6-mer frequency, TF over GST control); in the experiment with EHF, 1.35 fold enrichment (6-mer frequency, TF over GST control). For the same sequence, the binding signal with SPI1 is 1.62 fold enrichment (6-mer frequency, TF over GST control); with SPIB, 1.43 fold enrichment (6-mer frequency, TF over GST control); with ELK3, 1.27 fold enrichment (6-mer frequency, TF over GST control); with FEV it was 1.51 fold enrichment (6-mer frequency, TF over GST control); with ETV5, 1.45 fold enrichment (6-mer frequency, TF over GST control); in the experiment with HSF1 it was 1.28 fold enrichment (6-mer frequency, TF over GST control). In addition, the binding signal with SPIC is 1.56 fold enrichment (6-mer frequency, TF over GST control); in the experiment with ELF4 it was 1.33 fold enrichment (6-mer frequency, TF over GST control); in the experiment with ELK4, 1.32 fold enrichment (6-mer frequency, TF over GST control); with ETV2, 1.59 fold enrichment (6-mer frequency, TF over GST control); in the experiment with ELF3, 1.35 fold enrichment (6-mer frequency, TF over GST control); with CRX, 1.56 fold enrichment (6-mer frequency, TF over GST control). For the same sequence, the binding signal in the experiment with ETV1 is 1.33 fold enrichment (6-mer frequency, TF over GST control).
